# Results: article PMC11062922 (Nature Chemical Biology, 2023)
# Like-named read-outs stand apart in the source and are kept apart here.
# Assays:
# Set-up in all cases: species or system human, MV4-11 + K-562 + COLO205 + SK-N-BE2 + OVCAR-8
# ACAD8 = settings: read-out: apparent Kd, n = 1
# AKT1 = settings: read-out: apparent Kd, n = 1
# BMPR1B = settings: read-out: apparent Kd; compound concentrations: 100 nM and 1000 nM (sheet 'Samples'), CATDS: 9.3434375492385105E-2; n = 1
# CDK17 = settings: read-out: apparent Kd, n = 1
# DJA1 = test system: T1, DJA1; settings: read-out: apparent Kd, n = 1
# T1 construct: gene DNAJA1
# RIOK2 = settings: read-out: apparent Kd, n = 1
# FN3KRP = settings: read-out: apparent Kd, n = 1
# DDR2 = settings: read-out: apparent Kd, n = 1
# JAK2 = settings: read-out: apparent Kd; compound concentrations:100 nM and 1000 nM (sheet 'Samples'); n = 1
# MAPK9 = settings: read-out: apparent Kd, n = 1
# FLT4 = settings: read-out: apparent Kd, n = 1
# TGFBR1 = settings: read-out: apparent Kd, compound concentrations: 100 nM and 1000 nM (sheet 'Samples'), n = 1
# MAP2K5 = settings: read-out: apparent Kd; compound concentrations: 100 nM and 1000 nM (sheet 'Samples'), CATDS: 9.4548103744077197E-2; n = 1
# [1] = compound concentrations:100 nM and 1000 nM (sheet 'Samples')
structure (smiles),measurement,setting,value
Clc1ccc(-c2nn3ncccc3c2-c2ccnc(Nc3ccccc3)n2)cc1 [GW829055X],potency estimated from few doses,"ACAD8; compound concentrations: 100 nM and 1000 nM (sheet 'Samples'), CATDS: 3.9352617982793499E-2",1220 nM
same,potency estimated from few doses,"AKT1; compound concentrations: 100 nM and 1000 nM (sheet 'Samples'), CATDS: 3.4502228955022099E-2",1670 nM
same,potency estimated from few doses,BMPR1B,264 nM
same,potency estimated from few doses,"CDK17; compound concentrations: 100 nM and 1000 nM (sheet 'Samples'), CATDS: 3.0637739748937999E-2",2340 nM
same,potency estimated from few doses,"DJA1; compound concentrations: 100 nM and 1000 nM (sheet 'Samples'), CATDS: 4.1892877755586803E-2",1060 nM
same,potency estimated from few doses,"RIOK2; compound concentrations: 100 nM and 1000 nM (sheet 'Samples'), CATDS: 3.5482707178261498E-2",1560 nM
Cl.Oc1ccc2ncnc(Nc3ccc(OCc4ccccc4)cc3)c2c1 [GI262866A],potency estimated from few doses,FN3KRP; [1],762 nM
CS(=O)(=O)c1ccc(-c2nc3n(c2-c2ccncc2)CCC3)cc1 [SKF-105942],potency estimated from few doses,"ACAD8; compound concentrations: 100 nM and 1000 nM (sheet 'Samples'), CATDS: 0.13672361229607899",1400 nM
same,potency estimated from few doses,"DJA1; compound concentrations: 100 nM and 1000 nM (sheet 'Samples'), CATDS: 0.12627731400414099",1700 nM
NS(=O)(=O)c1cccc(-c2ccc3nccc(-c4cccc(S(N)(=O)=O)c4)c3c2)c1 [GW867253X],potency estimated from few doses,"ACAD8; compound concentrations: 100 nM and 1000 nM (sheet 'Samples'), CATDS: 0.48469015722886899",2110 nM
Cc1ccc(-n2nc(C(C)(C)C)cc2NC(=O)Nc2ccc(OCCN3CCOCC3)cc2)cc1 [BIRB0876BS],potency estimated from few doses,ACAD8; [1],2100 nM
same,potency estimated from few doses,DDR2; [1],1140 nM
same,potency estimated from few doses,JAK2,748 nM
Cc1ccc(NC(=O)c2ccc(Cl)cc2)cc1-c1ccc(C(=O)Nc2ccncc2)cc1 [GSK1398467A],potency estimated from few doses,"FN3KRP; compound concentrations: 100 nM and 1000 nM (sheet 'Samples'), CATDS: 0.20437737337719999",1180 nM
Cn1cc(C2=C(c3cccc([N+](=O)[O-])c3)C(=O)NC2=O)c2ccccc21 [RO0317474-000],potency estimated from few doses,"FN3KRP; compound concentrations: 100 nM and 1000 nM (sheet 'Samples'), CATDS: 0.16649901321048899",1070 nM
COc1cc(N2CCN(C(C)C)CC2)ccc1Nc1nc(Nc2cccc(F)c2C(=O)O)c2cc[nH]c2n1 [GSK1819799A],potency estimated from few doses,"AKT1; compound concentrations: 100 nM and 1000 nM (sheet 'Samples'), CATDS: 4.312239107291E-2",1940 nM
same,potency estimated from few doses,"CDK17; compound concentrations: 100 nM and 1000 nM (sheet 'Samples'), CATDS: 4.1653075396407099E-2",2170 nM
same,potency estimated from few doses,"DJA1; compound concentrations: 100 nM and 1000 nM (sheet 'Samples'), CATDS: 4.1353934999492699E-2",2220 nM
same,potency estimated from few doses,"MAPK9; compound concentrations: 100 nM and 1000 nM (sheet 'Samples'), CATDS: 0.24378772023950801",74.5 nM
COc1ccccc1C(=O)c1cnc(NC2CCN(S(C)(=O)=O)CC2)nc1N [RO4514610-000],potency estimated from few doses,CDK17; [1],732 nM
NC(=O)c1cccnc1COc1cc(-c2ccc(N3CCOCC3)nc2)cc2ncccc12 [BI01125081],potency estimated from few doses,ACAD8; [1],1930 nM
same,potency estimated from few doses,DDR2; [1],2240 nM
same,potency estimated from few doses,DJA1; [1],1430 nM
CC(=O)Nc1ccc2c(C3=C(c4cn(C)c5ccccc45)C(=O)NC3=O)cn(C)c2c1 [RO0317596-000],potency estimated from few doses,"FN3KRP; compound concentrations: 100 nM and 1000 nM (sheet 'Samples'), CATDS: 0.121909442798699",1250 nM
Fc1cccc(COc2ccc(Nc3ncncc3C#Cc3ccccc3)cc2Cl)c1 [GW651576X],potency estimated from few doses,"ACAD8; compound concentrations: 100 nM and 1000 nM (sheet 'Samples'), CATDS: 5.0604868868818903E-2",1740 nM
same,potency estimated from few doses,"AKT1; compound concentrations: 100 nM and 1000 nM (sheet 'Samples'), CATDS: 4.6282631455897803E-2",2130 nM
same,potency estimated from few doses,"CDK17; compound concentrations: 100 nM and 1000 nM (sheet 'Samples'), CATDS: 4.4959210496165199E-2",2290 nM
same,potency estimated from few doses,"DJA1; compound concentrations: 100 nM and 1000 nM (sheet 'Samples'), CATDS: 6.6379654075199995E-2",1040 nM
same,potency estimated from few doses,"RIOK2; compound concentrations: 100 nM and 1000 nM (sheet 'Samples'), CATDS: 5.4268483350181501E-2",1510 nM
COc1cc(F)c(F)c(F)c1C(=O)c1cnc(NC2CCN(S(C)(=O)=O)CC2)nc1N [RO4600703-000],potency estimated from few doses,CDK17; [1],77.3 nM
same,potency estimated from few doses,FN3KRP; [1],549 nM
COc1ccc(Nc2nccc(N3CCC(NC(=O)Nc4cccc(OC)c4)C3)n2)cc1 (stereo not shown) [GSK1379742A],potency estimated from few doses,"ACAD8; compound concentrations: 100 nM and 1000 nM (sheet 'Samples'), CATDS: 0.11167502777980801",2090 nM
Nc1c(C(=O)c2ccccc2)cnn1-c1ccc(F)cc1 [RO1151246-000],potency estimated from few doses,ACAD8; [1],1760 nM
same,potency estimated from few doses,AKT1; [1],1460 nM
same,potency estimated from few doses,RIOK2; [1],1700 nM
Cc1ccc(C(=O)NC2CC2)cc1-c1ccc2[nH]ncc2c1 [GW820759X],potency estimated from few doses,"FN3KRP; compound concentrations: 100 nM and 1000 nM (sheet 'Samples'), CATDS: 0.34838904093032003",1060 nM
COc1ccc(C2=C(c3cn(C)c4ccccc34)C(=O)NC2=O)cc1OC [RO3206363-000],potency estimated from few doses,"AKT1; compound concentrations: 100 nM and 1000 nM (sheet 'Samples'), CATDS: 7.5592220710657507E-2",180 nM
same,potency estimated from few doses,"DJA1; compound concentrations: 100 nM and 1000 nM (sheet 'Samples'), CATDS: 3.2513241063347201E-2",1710 nM
same,potency estimated from few doses,"FLT4; compound concentrations: 100 nM and 1000 nM (sheet 'Samples'), CATDS: 3.2229986541726797E-2",1770 nM
same,potency estimated from few doses,"MAPK9; compound concentrations: 100 nM and 1000 nM (sheet 'Samples'), CATDS: 8.8329407260920895E-2",133 nM
COc1ccc(S(=O)(=O)NC2CCN(c3cc(C)nc(Nc4cccc(C#N)c4)n3)CC2)cc1.O=C(O)C(F)(F)F [GSK1653539A],potency estimated from few doses,"FN3KRP; compound concentrations: 100 nM and 1000 nM (sheet 'Samples'), CATDS: 0.40384988174316899",910 nM
Cn1cc(C2=C(c3ccccc3[N+](=O)[O-])C(=O)NC2=O)c2ccccc21 [RO0317753-000],potency estimated from few doses,"FN3KRP; compound concentrations: 100 nM and 1000 nM (sheet 'Samples'), CATDS: 8.17359273490917E-2",1130 nM
Cl.Fc1cccc(COc2ccc(Nc3ncnc4cc(-c5ccc[nH]5)sc34)cc2Cl)c1 [GW693881A],potency estimated from few doses,"FN3KRP; compound concentrations: 100 nM and 1000 nM (sheet 'Samples'), CATDS: 0.20216809637719099",791 nM
Fc1ccc(-c2ncn(C3CCNCC3)c2-c2ccnc(Oc3ccc4c(c3)OCO4)n2)cc1 [SB-250715],potency estimated from few doses,ACAD8; [1],1570 nM
same,potency estimated from few doses,AKT1; [1],2330 nM
same,potency estimated from few doses,MAPK9; [1],1260 nM
same,potency estimated from few doses,RIOK2; [1],1920 nM
CCS(=O)(=O)c1ccc(OC)c(Nc2ncc(-c3cccc(F)c3)o2)c1 [GW621970X_KCGS],potency estimated from few doses,ACAD8; [1],2330 nM
same,potency estimated from few doses,FLT4; [1],574 nM
Cn1cc(C2=C(c3cn(CCCCCO)c4ccccc34)C(=O)NC2=O)c2ccccc21 [RO0318053-000],potency estimated from few doses,"FN3KRP; compound concentrations: 100 nM and 1000 nM (sheet 'Samples'), CATDS: 0.23703756302713999",69.9 nM
COc1cccc(C2=C(c3cn(C)c4c(C)cccc34)C(=O)NC2=O)c1 [RO3301012-000],potency estimated from few doses,"FN3KRP; compound concentrations: 100 nM and 1000 nM (sheet 'Samples'), CATDS: 0.113294190935364",1300 nM
COc1ccc(-c2nn3ncccc3c2-c2ccnc(Nc3ccc4c(c3)OCCO4)n2)cc1 [GW827106X],potency estimated from few doses,"DDR2; compound concentrations: 100 nM and 1000 nM (sheet 'Samples'), CATDS: 4.9498926543833199E-2",1520 nM
same,potency estimated from few doses,"MAPK9; compound concentrations: 100 nM and 1000 nM (sheet 'Samples'), CATDS: 4.4079434043462103E-2",2070 nM
same,potency estimated from few doses,TGFBR1; CATDS: 4.6246179171744603E-2,1810 nM
Cc1ccc(CC(=O)N2CCc3cc(-c4cn(C)c5ncnc(N)c45)ccc32)cc1 [GSK2634758A],potency estimated from few doses,"DJA1; compound concentrations: 100 nM and 1000 nM (sheet 'Samples'), CATDS: 0.16738098836047199",1400 nM
same,potency estimated from few doses,"FN3KRP; compound concentrations: 100 nM and 1000 nM (sheet 'Samples'), CATDS: 0.17784341210851801",1240 nM
COc1ccc(COc2ccc(Cc3cnc(N)nc3N)cc2OC)cc1 [GW632580X],potency estimated from few doses,ACAD8; [1],1640 nM
Cc1ccc(NC(=O)Nc2ccccc2)cc1-c1ccc(C(=O)Nc2ccncc2)cc1 [GSK1398471A],potency estimated from few doses,"ACAD8; compound concentrations: 100 nM and 1000 nM (sheet 'Samples'), CATDS: 9.6825044114723993E-2",2180 nM
same,potency estimated from few doses,MAP2K5,2350 nM
NC(=O)c1sc(-n2cnc3ccc(C(F)(F)F)cc32)cc1OCc1ccccc1Br [GW853606X],potency estimated from few doses,JAK2,419 nM
Cl.c1ccc(-c2ccc3c(Nc4ccc5[nH]ncc5c4)ccnc3c2)nc1 [GW440137A],potency estimated from few doses,TGFBR1; CATDS: 8.5016049032497404E-2,2060 nM
